From ChEMBL document CHEMBL4513216, “Probing the Open Global Health Chemical Diversity Library for Multistage-Active Starting Points for Next-Generation Antimalarials” (ACS Infect Dis, 2020) come the findings set out here.

In all, about 69,000 compounds went through this assay and about 8,600 (12%) showed an effect of 50% or more. This excerpt belongs to a sample that is enriched for strong results.

In the experiment the test system is Plasmodium berghei. The experiment is described as follows: Screen against P. berghei liver stage (PbLuc), transformed with Luciferase, at 10uM. Format: functional, HepG2. To be noted: tested at 10 uM.
As for `CN(C)C(=O)CN1CCC2(CC1)CC(=O)c1ccc3ccccc3c1O2`, the INHIBITION was determined as 41.1%.

`CCN(CC)C(=O)[C@@H]1C[C@@H](NC(=O)c2ccn(C(C)(C)C)c2)CN1C`: the INHIBITION is 51.3%.

Turning to `CCc1ccc(NC(=O)CCN2CC(n3nc(C)cc3C)C2)cc1`, the INHIBITION is reported as 52.6%. The figure for `CCCOc1ccc(CN)c(OC(F)F)c1` is 45.2%; for `Cc1cccc2c1nc1n2[C@@H](CNC(=O)NC(C)C)COC1` it is 11.6%; for `Cc1cccc(Cn2c(=O)[nH]c3csnc3c2=O)c1` it is 12.8%. The figure for `CCC(CNC1CCN(C(C)=O)CC1)Oc1cccc(C)c1` (stereo not given) is 61.5%; for `c1cnn(Cc2nnc3n2CCCN(Cc2ccsc2)C3)c1` it is 32.4%. Then `Cn1nc(N2CCCC(C(=O)Nc3nccs3)C2)ccc1=O` (stereo not given), with 21.5%; and `CN(Cc1cccs1)C(=O)c1ccc(=O)n(C)c1`, with 53.3%; and `O=C(NC[C@]12COC[C@H]1CN(Cc1nccs1)C2)c1cscn1`, with 47.9%.

With `Cc1noc(C)c1CN1CCn2c(CN3CCN(C)CC3)cnc2C1`, the INHIBITION was 21.6%.

`Cc1cc(CN2CCN(C(=O)NCc3ccc(C)s3)CC2)on1`: the INHIBITION was -24.2%. The figure for `CN(C)CC(=O)N1CCOC2(CCCN(c3ncccc3F)C2)C1` (stereo not given) is 21.8%. Regarding `CNC(=O)[C@@H]1C[C@H]2CN(Cc3csc(C)n3)C[C@H]2N1C(C)C`, the INHIBITION amounted to 42.4%.

Take `O=C(NCC1CCCO1)c1coc(Cn2cnc3ccccc32)n1` (stereo not given): the INHIBITION was 69.1%. Then `Cc1cc(C)n(-c2ccccc2NC(=O)NCCS(=O)(=O)CC(C)C)n1`, with 32.5%; and `Cc1ccc(C(=O)NS(=O)(=O)c2ccccc2Cl)c(=O)[nH]1`, with 35.9%; and `COc1ccc(C)cc1CN(C)CCCNS(C)(=O)=O`, with 23%. Take `CN(C)C(=O)CNC(=O)c1nc(C2CC2)n(-c2ccccc2Cl)n1`: the INHIBITION is listed as -20.8%. Then `CC(=O)N1CCC1c1cc(N2CCSCC2)nc(C)n1` (stereo not given), with 29.5%; and `c1cncc(N2CCC(c3ccncc3)CC2)c1`, with 26.221%. As to `O=C(Cc1csc(-c2ccccn2)n1)NCCCN1CCCCCC1=O`, the INHIBITION worked out at 9.76%.

For `CC(C)c1nnc2n1CCN(Cc1cccc3c1OCCO3)C2`, the INHIBITION is -67.8%. The figure for `Cc1ccc(C2CCCCCN2CCNS(C)(=O)=O)o1` (stereo not given) is 39.4%; for `CCOc1ccc(C(=O)NCc2ccnc(N3CCN(C)CC3)c2)cn1` it is 14%; for `Cn1cc(-c2cnc(N3CCOCC3)nc2)cc1C(=O)NCCC#N` it is 47.4%. The figure for `O=S(=O)(c1ccc(Cl)s1)N1CCN(Cc2nc(-c3ccco3)cs2)CC1` is 86.6%; for `CC1=N[C@@]2(CC[C@@H]3CN(C(=O)NCc4cccc(F)c4)C[C@@H]32)C(=O)N1` it is 75.4%; for `CNC(=O)CN(C)C(=O)c1cc2ccccc2cc1OC` it is 45.2%. Take `Cc1ccc(CN2CCN(c3cncc(N(C)C)n3)CC2=O)cc1C`: the INHIBITION was 56.3%. The figure for `CC(C)CN1CCC2(Cc3ccccc3NC2=O)C1` (stereo not given) is 58.7%.

`COc1cccc(COCC(=O)N2CCCC(n3cncn3)C2)c1` (stereo not given): the INHIBITION is listed as -24.2%.

With `Cc1ccc(N2CCc3ncc(CNc4ccccn4)n3CC2)nn1`, the INHIBITION stood at 18.4%. Then `CCOC(C)C(=O)N(C)C1CCN(c2ccc(OC)cc2)CC1` (stereo not given), with 33.4%. Take `O=C(O)c1ccccc1C1CCN(Cc2ccc(-c3cc[nH]n3)o2)C1` (stereo not given): the INHIBITION was 9.16%.

With `Cc1cccc(N2CCCC2c2nc(C)ncc2CN(C)C)n1` (stereo not given), the INHIBITION stood at -3.94%.

Regarding `Cc1nccn1CC1CCCN(C(=O)c2cnn(C)c2)C1` (stereo not given), the INHIBITION worked out at 20.4%. Regarding `O=C(c1cccnc1)N1CCc2ncnc(C3CCOC3)c2CC1` (stereo not given), the INHIBITION was 25.6%. Then `CC(C)NC(=O)CN(C)C(=O)c1csc(Cc2ccccc2F)n1`, with 23.1%. Then `CC(C(=O)Nc1ccc(Cl)cn1)n1ccc(C(F)(F)F)n1` (stereo not given), with 42.4%; and `Cc1ccc2c(c1)cc(CN1CC[C@](C)(O)[C@H](C)C1)n2C`, with 42.1%. The figure for `CC(C)c1ncncc1C(=O)N1CCCN(Cc2ccccc2)CC1` is 14.1%. With `NC(=O)NC(CC(=O)N1CCc2sccc2C1)c1ccccc1F` (stereo not given), the INHIBITION is on record as 3.3%.

Take `CCc1nc(C)c(C(=O)NCCN2CCN(C(C)=O)CC2)s1`: the INHIBITION is listed as 22.3%.

On to `N#Cc1cnc2cc(F)cc(F)c2c1NC1CCN(CC(N)=O)CC1`, for which the INHIBITION is -71.1%. The figure for `COc1ccc(Cl)cc1NCc1cc(C)on1` is 11.783%; for `CCn1cc(CNC(=O)CCn2ncc3c(Cl)cccc32)cn1` it is 54.9%.

As to `Cc1cnn(C2CN(CC(=O)NCCOc3ccccc3)C2)c1`, the INHIBITION stood at 3.15%. Then `CCN(C)Cc1cccc(CNC(=O)CSCc2ccccn2)c1`, with 20.8%; and `COCCCNC(=O)CN(C)C1CCCN(c2cccnn2)C1` (stereo not given), with -14.7%.

As to `CCn1cc(NC(=O)NCCN2CCCCCC2=O)cn1`, the INHIBITION came out at 7.24%. Then `COC(=O)CCC(=O)N1CCc2[nH]nc(-c3ccc(F)c(F)c3)c2C1`, with 15.9%.

As to `O=c1[nH]c2c(c(=O)n1C1CCCCC1)CCC2Nc1ccc(Cl)cc1` (stereo not given), the INHIBITION is given as 46.5%. Regarding `Cc1noc(C)c1CN1C[C@@H]2CCCO[C@@H]2[C@H](Nc2ccccn2)C1`, the INHIBITION was 16.4%. On to `CC(C)NC(=O)c1nnc2ccc(N3CCOCC3)cc2n1`, for which the INHIBITION is -3.11%. Then `CCC(C(=O)NC1(C(N)=O)CCCC1)n1cccn1` (stereo not given), with 55.9%. For `COC[C@@]12CC[C@@H](N3CCOCC3)C[C@H]1CCN(c1nc(CO)cs1)C2`, the INHIBITION amounted to 15.8%. In the case of `CN1CCCN(C(=O)c2csc3nc(-c4ccc(Cl)cc4)cn23)CC1`, the INHIBITION was 43.6%. With `Cc1cc(C)n(CC2CN(CC(=O)NCc3cccs3)CCO2)n1` (stereo not given), the INHIBITION was 18.933%. Regarding `O=C(Cc1ccc2c(c1)CCC2)NCCNc1cnccn1`, the INHIBITION was 8.64%. Then `Cc1cc(C)n(Cc2cccc(C(=O)NCCSCC(C)(C)O)c2)n1`, with 0.426%; and `Cc1ccc(C(=O)Nc2c(C(=O)N(C)C)nn(C)c2C)cc1C`, with 35%; and `c1csc(CN2CCCn3nnc(COCC4CC4)c3C2)n1`, with 15.8%.

With `CN(C)CC1CCCCN1C(=O)c1ccc(N2CCOCC2)cc1` (stereo not given), the INHIBITION is on record as 23.4%. The figure for `Cn1ncc2c(N3CCS(=O)(=O)CC3)nc(-c3cccnc3)nc21` is 35%; for `Cc1ccc(CN2CC[C@H]3C[C@@H](c4nc(C5CC5)cs4)O[C@@H]3C2)o1` it is 63.5%; for `CNC(=O)c1cc2c(nc1NCC(C)C)CCN(CC1CC1)CC2` it is 86.7%. Then `CCOC(=O)C1(CCOC)CCN(Cc2nccn2CC)CC1`, with 28.7%. The figure for `CCCn1cc(C(=O)N2CCCC2(C)c2nc(C)cc(C)n2)cn1` (stereo not given) is -3.02%; for `O=C(c1cnc2ccccc2c1)N1CCC2(CCN2c2ncccn2)C1` (stereo not given) it is -78.5%; for `c1ccc(-c2nnn3c2COC(CNCc2ccccn2)C3)cc1` (stereo not given) it is 51.2%. As to `CC(=O)N1C[C@H]2CC[C@@H](C1)N(S(=O)(=O)c1cc(F)ccc1C)C2`, the INHIBITION worked out at -18.1%. The figure for `CCn1nc(C)cc1C(=O)NCc1nc(C)no1` is 17.5%; for `CCS(=O)(=O)N1CCN(CCn2cccn2)c2nc(C)ccc2C1` it is 26.3%. The figure for `Cc1ccc(S(=O)(=O)N(C)Cc2cnccn2)cc1N(C)C` is 26%; for `CCc1c(C)sc2c1c(N)nc(=O)n2CCN(C)C` it is -14.2%; for `Cc1cccc(CN2CCCC2c2cccc(CCC(=O)O)n2)c1` (stereo not given) it is 51.5%. The figure for `Cc1nn(C)cc1-c1ccnc(NCCN)n1` is 59.4%; for `CC[C@@H](Cn1ncc2ccccc2c1=O)NC(=O)c1cnccn1` it is -3.94%.

With `c1cc(-c2ccc3c(c2)C2(CCNCC2)CC3)ccn1`, the INHIBITION is recorded as 82.2%.

On to `Cn1cccc1C(=O)N1CCC2(CCCN2S(C)(=O)=O)CC1`, for which the INHIBITION is listed as 28.2%. Then `Cc1ccc2c(n1)N(CC(C)C)CCN(S(C)(=O)=O)C2`, with 67.2%; and `CC(=O)NCC(=O)N1Cc2c(-c3cccc(C)c3)nc(N)nc2C1C` (stereo not given), with 34%. The figure for `COc1ncc(C(=O)NCc2ccc(Br)cc2)cn1` is 59.8%; for `Cc1ccc(-c2ccnc(NCC3(N(C)C)CCOCC3)n2)c(C)n1` it is 19.2%. Then `Cc1c(C2CCOC(C)(C)C2)nc(N)c(C#N)c1-c1ccc(O)cc1` (stereo not given), with 30.1%; and `COc1cccc(CNC(C)c2ccc(-n3ccnc3)cc2)c1O` (stereo not given), with 43.4%.

In the case of `Cn1nccc1CN1CCOC(c2ccc(-c3cncnc3)cn2)C1` (stereo not given), the INHIBITION is reported as 23.8%.

Regarding `O=C(NC1CC1)C1CCN(c2nc3nc[nH]c(=O)c3s2)CC1`, the INHIBITION worked out at 50.2%. Then `CCOC(=O)N1CCN(C(=O)c2ccc3ccn(C)c3c2)CC1`, with 38.5%. Then `COc1ccc2c(c1)C(=O)CC1(CCN(Cc3ccc(F)cc3)CC1)O2`, with -0.371%.

`Cc1nc(C)n(CC2CCCN(CCc3ccncc3)C2)n1` (stereo not given): the INHIBITION was 24%. Then `Cc1ncccc1Oc1nccnc1C1CCN(C(C)C)CC1`, with 40.9%. The figure for `CC(C)CN1CC(C(=O)NCCNc2ncccn2)CC1=O` (stereo not given) is 21.6%; for `Cc1cc(CS(=O)(=O)C(C)c2ccc(F)cc2)on1` (stereo not given) it is -41%. Then `COCC1c2nnn(C)c2CCN1C(=O)Cc1ccccn1` (stereo not given), with -21.3%; and `NC(=O)NCC(=O)N1C[C@@H]2CC[C@H]1CN(Cc1cscn1)C2`, with 7.3%; and `CN(c1cccnn1)C1CCN(C(=O)Cc2c[nH]c3ccccc23)CC1`, with 36.1%. For `COCCN1C(=O)[C@]2(CC[C@@H]3CN(C(=O)NC4CCCC4)C[C@@H]32)N=C1C`, the INHIBITION is 20.2%.
